Assay results reported in PubChem BioAssay AID602481 (Broad Institute, 2012).
Among all 360,000 compounds or so, about 340 (0.094%) were called active. This excerpt belongs to a sample that is enriched for actives. Values without a mark were called inactive. Rule as the data show it: active = inhibition above about 40%; inconclusive = no clear call, values can overlap the other calls; inactive = below that.

These compounds were tested on 7,8-diaminopelargonic acid synthase BioA (Mycobacterium tuberculosis) (assay: M. tuberculosis BioA enzyme inhibitors, primary screen, biochemical, plate reader, single point, HTS (AID 602481)). Conditions: purified M. tuberculosis BioA enzyme, at 9.99 µM, hits give high values.

SMILES	inhibition
O=C(Cn1ncc2c3ccccc3n(Cc3ccccc3)c2c1=O)NCc1ccccn1	-3.36%
CS(=O)(=O)N1[C@H](C(=O)NCc2ccncc2)[C@@H](CO)[C@@H]2Cn3c(ccc(C4=CCCCC4)c3=O)[C@@H]21	49% (active)
O=C(C[C@@H]1C[C@H]2c3cc(NC(=O)CC4CC4)ccc3O[C@H]2[C@@H](CO)O1)NCc1ccc2c(c1)OCO2	-1.7%
COc1cc(OC)cc(-c2nc3nc(C)c(CCC(=O)NCc4ccco4)c(C)n3n2)c1	-1.9%
CC(C)NC(=O)N(C)C[C@H]1Oc2c(NS(=O)(=O)c3ccc(Cl)cc3)cccc2C(=O)N([C@@H](C)CO)C[C@H]1C	-1.39%
Cc1ccccc1S(=O)(=O)N1[C@H](CO)[C@@H](c2ccc(-c3ccccc3)cc2)[C@@H]1C#N	-1.28%
C[C@H](CO)N1C[C@H](C)[C@@H](CN(C)S(=O)(=O)c2cn(C)cn2)Oc2c(NC(=O)C3CC3)cccc2C1=O	-1.33%
Cc1c(OC(C)C(=O)NCC2CCC(C(=O)O)CC2)ccc2c1oc(=O)c1ccccc12 (centres undefined)	43.7% (active)
CC(=O)CSc1nnc(CSc2ncccn2)n1C1CCCCC1	43.5% (active)
O=C(NCCN1CCCC1)[C@@H]1N[C@@H]2c3ccc(-c4ccccc4)c(=O)n3C[C@@H]2[C@H]1CO	-0.384%
CC(=O)c1ccc(N2CCN(CC(O)c3ccccc3)CC2)cc1 (centres undefined)	20.2%
O=C(C[C@@H]1C=C[C@@H](NC(=O)c2ccccn2)[C@@H](CO)O1)NCc1cc(F)cc(F)c1	-2.07%
C[C@@H](NC(=O)C[C@H]1C=C[C@H](NC(=O)C2CCOCC2)[C@H](CO)O1)c1ccccc1	1.84%
CCC(=O)Nc1ccc2c(c1)OC[C@@H](C)N(Cc1ccccn1)C[C@H](C)[C@@H](OC)CN(C)C2=O	0.9%
C[C@@H]1CN([C@@H](C)CO)C(=O)c2cc(/C=C/c3ccccc3)cnc2O[C@@H]1CN(C)C(=O)CN(C)C	-0.866%
CN1C(=O)c2cc(NC(=O)c3ccc(F)c(F)c3)ccc2OC[C@H]2O[C@@H](CC(=O)N3CCCCC3)CC[C@H]21	4.19%
C[C@H](CO)N1C[C@H](C)[C@H](CN(C)C(=O)Nc2ccc(F)cc2)OCCCC[C@H](C)Oc2ccc(NC(=O)CCC(F)(F)F)cc2C1=O	-0.385%
C/C=C/c1ccc2c(c1)O[C@@H](CN(C)S(C)(=O)=O)[C@@H](C)CN([C@H](C)CO)S2(=O)=O	3.09%
CCNC(=O)Nc1ccc2c(c1)C(=O)N(C)[C@@H]1CC[C@@H](CC(=O)NCCOC)O[C@@H]1CO2	0.346%
COc1ccc(C(=O)N(C)Cc2ccc(OC)c(OC)c2OC)cc1S(=O)(=O)N1CCOCC1	-0.32%
O=C(CSc1ncn[nH]1)Nc1ccnc2ccccc12	1.08%
O=C(CSc1nnc(-c2ccncc2)n1C1CCCCC1)Nc1ccccc1	-0.812%

SMILES	inhibition
C[C@H](CO)N1C[C@H](C)[C@@H](CN(C)C(=O)Cc2cccnc2)Oc2ncc(-c3ccncc3)cc2C1=O	5.57%
COc1c(C=O)c(CCN(C)C(=O)c2ccc(F)cc2)cc2c1OCO2	48.4% (active)
Cc1ccccc1S(=O)(=O)N1[C@H](C#N)[C@H](c2ccccc2)[C@@H]1CO	-0.99%
C[C@H](CO)N1C[C@H](C)[C@@H](CN(C)Cc2ccccc2)Oc2ccc(NC(=O)CCCN(C)C)cc2C1=O	-2.64%
C[C@@H]1CN([C@@H](C)CO)C(=O)c2cccc(NS(=O)(=O)c3ccc(F)cc3)c2O[C@H]1CN(C)S(=O)(=O)c1cccs1	-1.23%
O=C(Nc1cccc(F)c1)N1CCCCN2[C@H](CO)[C@H](c3ccc(C#CC4CC4)cc3)[C@@H]2C1	10.9%
C[C@@H]1CN([C@H](C)CO)C(=O)Cc2cc(NS(=O)(=O)c3ccc(F)cc3)ccc2O[C@@H]1CN(C)S(=O)(=O)c1ccc(F)cc1	4.14%
C[C@]12CCC(=O)C=C1C=CC1C2CC[C@@]2(C)C1CC[C@@]21CCC(=O)O1 (some centres undefined)	19.6%
CCCNC(=O)C[C@@H]1CC[C@H]2[C@H](COc3ccc(NS(=O)(=O)c4ccccc4C)cc3C(=O)N2C)O1	1.74%
CCCOc1cccc(C(=O)Nc2nnn(CCC)n2)c1	-3.8%
COCC(=O)N1[C@H](CO)[C@@H](c2ccccc2)[C@H]1CN(C)C(=O)c1ccncc1	-4.1%
O=C(Cc1ccccc1)N1C[C@H]2[C@@H](c3ccccc31)[C@H](CO)N2C(=O)C1CCOCC1	-4.05%
C[C@H]1CN([C@@H](C)CO)C(=O)CCCn2cc(nn2)CO[C@H]1CN(C)C(=O)Nc1cccc(C(F)(F)F)c1	-3.91%
CCC(=O)Nc1ccc2c(c1)C(=O)N(C)C[C@H](OC)[C@H](C)CN(C(=O)c1ccccn1)[C@@H](C)CO2	-2.41%
CN(C)C(=O)C[C@H]1C[C@H]2c3cc(NC(=O)Nc4ccc(C(F)(F)F)cc4)ccc3O[C@H]2[C@@H](CO)O1	-0.072%
COCCNC(=O)C[C@H]1CC[C@@H]2[C@H](COc3ccc(NC(=O)Nc4cccc(F)c4)cc3C(=O)N2C)O1	44.7% (active)
CC(C)CC#Cc1ccc2c(c1)O[C@H](CN(C)C(=O)Cc1cccnc1)[C@H](C)CN([C@@H](C)CO)S2(=O)=O	5.43%
O=C(c1ccncc1)N1CC[C@@H]2[C@H]1c1cc(Br)ccc1N[C@@H]2CO	104% (active)
C[C@H](CO)N1C[C@H](C)[C@@H](CN(C)CC2CCCCC2)Oc2ccc(NS(=O)(=O)c3cccs3)cc2CC1=O	3.51%
C=CCn1c(SCc2cc(C(=O)OC)c(C)o2)nnc1-c1ccncc1	5.32%
CN(C)C(=O)C[C@H]1C=C[C@@H](NC(=O)c2ccc(F)cc2)[C@@H](CO)O1	-0.406%
Cc1noc(C)c1NC(=O)Nc1ccc2c(c1)CC(=O)N([C@@H](C)CO)C[C@H](C)[C@H](CN(C)S(=O)(=O)c1c(C)noc1C)O2	1.52%
